Measurements taken from paper PMC5869772, “Quantitative profiling of BATF family proteins/JUNB/IRF hetero-trimers using Spec-seq”.

Experiments:
Test in all cases: Spec-seq (EMSA and sequencing of bound and unbound bands); 100 nM BATFx-JUNB, 1 uM dsDNA library, 50 mM K acetate, 20 mM Tris-acetate, 10 mM Mg acetate, 100 ug/ml BSA, pH 7.9, 10% glycerol, 30 min on ice; native 9% PAGE at 4 C; low values mean tight binding
Conditions in all cases: protein: recombinant;recombinant; tags: N-terminal mCherry-TEV, cleaved off;C-terminal 6His; copies: 1;1; dsDNA, one strand shown
BATF;JUNB = target: T1, BATF;JUNB (human;human, UniProt Q16520;P17275 1-125;148-347, |)
T1 sequence 1: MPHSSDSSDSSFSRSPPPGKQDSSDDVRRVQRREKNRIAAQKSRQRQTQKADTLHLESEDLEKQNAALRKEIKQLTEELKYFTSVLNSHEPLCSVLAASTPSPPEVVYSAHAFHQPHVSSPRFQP
T1 sequence 2: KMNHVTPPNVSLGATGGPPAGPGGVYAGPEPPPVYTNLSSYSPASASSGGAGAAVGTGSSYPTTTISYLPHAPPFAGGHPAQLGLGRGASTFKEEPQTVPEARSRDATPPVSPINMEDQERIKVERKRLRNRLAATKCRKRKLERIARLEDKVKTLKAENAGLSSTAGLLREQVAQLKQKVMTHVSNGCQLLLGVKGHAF
Summary of the method: (§1)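 The protein, at 100 nM, was incubated with 1 μM double-stranded degenerate DNA library for 30 min on ice in NEB Cutsmart buffer with 10% glycerol, then resolved by native 9% PAGE at 4 °C. Excised bound and unbound bands were PCR-barcoded and Illumina-sequenced, and each sequence's relative binding energy in kT is −ln of its bound/unbound read-count ratio.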

BATF2 (bZIP);JUNB = target: T2, BATF2 (bZIP);JUNB (human;human, UniProt Q8N1L9;P17275 1-142;148-347, |)
T2 sequence 1: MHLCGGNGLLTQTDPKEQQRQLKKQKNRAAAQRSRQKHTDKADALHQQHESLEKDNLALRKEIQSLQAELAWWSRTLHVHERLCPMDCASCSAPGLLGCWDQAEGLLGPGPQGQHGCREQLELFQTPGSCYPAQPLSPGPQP
T2 sequence 2: T1 sequence 2
Summary of the method: as §1

BATF3;JUNB = target: T3, BATF3;JUNB (human;human, UniProt Q9NR55;P17275 1-127;148-347, |)
T3 sequence 1: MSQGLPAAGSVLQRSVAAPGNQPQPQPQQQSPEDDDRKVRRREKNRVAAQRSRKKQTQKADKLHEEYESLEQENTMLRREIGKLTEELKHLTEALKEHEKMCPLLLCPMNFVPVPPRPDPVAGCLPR
T3 sequence 2: T1 sequence 2
Summary of the method: as §1

## GATAGTCTCATTTTCACCCCGTGAAATGAGCCACTTGTTCCATTACAGTATCTGT
BATF;JUNB
  binding signal: 0.573 kT
BATF2 (bZIP);JUNB
  binding signal: 1.34 kT
BATF3;JUNB
  binding signal: 1.15 kT

## GATAGTCTCATTTTCACCCCGTGAAAATGTGTCATTGTTCCATTACAGTATCTGT
BATF;JUNB
  binding signal: -0.713 kT
BATF2 (bZIP);JUNB
  binding signal: -0.258 kT
BATF3;JUNB
  binding signal: -0.757 kT

## GATAGTCTCATTTTCACCCCGTGAAATGAGGCATTTGTTCCATTACAGTATCTGT
BATF;JUNB
  binding signal: 0.568 kT
BATF2 (bZIP);JUNB
  binding signal: 1.08 kT
BATF3;JUNB
  binding signal: 0.744 kT

## GATAGTCTCATTTTCACCCCGTGAAATGACACATTTGTTCCATTACAGTATCTGT
BATF;JUNB
  binding signal: -0.137 kT
BATF2 (bZIP);JUNB
  binding signal: 0.424 kT
BATF3;JUNB
  binding signal: 0.0792 kT

## GATAGTCTCATTTTCACCCCGTGAAAACGAGTCATTGTTCCATTACAGTATCTGT
BATF;JUNB
  binding signal: -0.809 kT
BATF2 (bZIP);JUNB
  binding signal: -0.0168 kT
BATF3;JUNB
  binding signal: -0.328 kT

## GATAGTCTCATTTTCACCCCGTGAAATAACGTCATTGTTCCATTACAGTATCTGT
BATF;JUNB
  binding signal: -0.467 kT
BATF2 (bZIP);JUNB
  binding signal: -0.287 kT
BATF3;JUNB
  binding signal: -1.09 kT

## GATAGTCTCATTTTCACCCCGTGAAATGAGTCAATTGTTCCATTACAGTATCTGT
BATF;JUNB
  binding signal: -0.554 kT
BATF2 (bZIP);JUNB
  binding signal: 0.156 kT
BATF3;JUNB
  binding signal: -0.486 kT

## GATAGTCTCATTTTCACCCCGTGAAATGAGTCGATTGTTCCATTACAGTATCTGT
BATF;JUNB
  binding signal: -0.215 kT
BATF2 (bZIP);JUNB
  binding signal: 1.01 kT
BATF3;JUNB
  binding signal: 0.391 kT

## GATAGTCTCATTTTCACCCCGTGAAATGAGGCAATTGTTCCATTACAGTATCTGT
BATF;JUNB
  binding signal: 0.661 kT
BATF2 (bZIP);JUNB
  binding signal: 1.12 kT
BATF3;JUNB
  binding signal: 0.808 kT

## GATAGTCTCATTTTCACCCCGTGAAATTTAGTCATTGTTCCATTACAGTATCTGT
BATF;JUNB
  binding signal: -0.725 kT
BATF2 (bZIP);JUNB
  binding signal: -0.038 kT
BATF3;JUNB
  binding signal: -0.503 kT

## GATAGTCTCATTTTCACCCCGTGAAATGAGTGAATTGTTCCATTACAGTATCTGT
BATF;JUNB
  binding signal: 0.0809 kT
BATF2 (bZIP);JUNB
  binding signal: 0.83 kT
BATF3;JUNB
  binding signal: 0.58 kT

## GATAGTCTCATTTTCACCCCGTGAAACTGCGTCATTGTTCCATTACAGTATCTGT
BATF;JUNB
  binding signal: -0.647 kT
BATF2 (bZIP);JUNB
  binding signal: -0.164 kT
BATF3;JUNB
  binding signal: -0.774 kT

## GATAGTCTCATTTTCACCCCGTGAAATGACTAAATTGTTCCATTACAGTATCTGT
BATF;JUNB
  binding signal: -0.125 kT
BATF2 (bZIP);JUNB
  binding signal: 0.513 kT
BATF3;JUNB
  binding signal: 0.0877 kT

## GATAGTCTCATTTTCACCCCGTGAAATGAGGTCATTGTTCCATTACAGTATCTGT
BATF;JUNB
  binding signal: -0.348 kT
BATF2 (bZIP);JUNB
  binding signal: 0.096 kT
BATF3;JUNB
  binding signal: -1.09 kT

## GATAGTCTCATTTTCACCCCGTGAAATGAGTTAATTGTTCCATTACAGTATCTGT
BATF;JUNB
  binding signal: 0.138 kT
BATF2 (bZIP);JUNB
  binding signal: 0.697 kT
BATF3;JUNB
  binding signal: 0.279 kT

## GATAGTCTCATTTTCACCCCGTGAAATGACGACATTGTTCCATTACAGTATCTGT
BATF;JUNB
  binding signal: -0.298 kT
BATF2 (bZIP);JUNB
  binding signal: 0.288 kT
BATF3;JUNB
  binding signal: -0.606 kT

## GATAGTCTCATTTTCACCCCGTGAAATGACGCATTTGTTCCATTACAGTATCTGT
BATF;JUNB
  binding signal: -0.475 kT
BATF2 (bZIP);JUNB
  binding signal: 0.109 kT
BATF3;JUNB
  binding signal: -0.479 kT

## GATAGTCTCATTTTCACCCCGTGAAATGACCTCATTGTTCCATTACAGTATCTGT
BATF;JUNB
  binding signal: -0.305 kT
BATF2 (bZIP);JUNB
  binding signal: 0.217 kT
BATF3;JUNB
  binding signal: -0.817 kT

## GATAGTCTCATTTTCACCCCGTGAAATTAAGTCATTGTTCCATTACAGTATCTGT
BATF;JUNB
  binding signal: -0.398 kT
BATF2 (bZIP);JUNB
  binding signal: -0.048 kT
BATF3;JUNB
  binding signal: -0.719 kT

## GATAGTCTCATTTTCACCCCGTGAAATGAGTCGCTTGTTCCATTACAGTATCTGT
BATF;JUNB
  binding signal: 0.025 kT
BATF2 (bZIP);JUNB
  binding signal: 1.18 kT
BATF3;JUNB
  binding signal: 0.711 kT

## GATAGTCTCATTTTCACCCCGTGAAATGAATCATTTGTTCCATTACAGTATCTGT
BATF;JUNB
  binding signal: -0.738 kT
BATF2 (bZIP);JUNB
  binding signal: -0.323 kT
BATF3;JUNB
  binding signal: -0.732 kT

## GATAGTCTCATTTTCACCCCGTGAAAGTTAGTCATTGTTCCATTACAGTATCTGT
BATF;JUNB
  binding signal: -0.763 kT
BATF2 (bZIP);JUNB
  binding signal: -0.0778 kT
BATF3;JUNB
  binding signal: -0.656 kT

## GATAGTCTCATTTTCACCCCGTGAAATGAGCCAATTGTTCCATTACAGTATCTGT
BATF;JUNB
  binding signal: 0.591 kT
BATF2 (bZIP);JUNB
  binding signal: 1.4 kT
BATF3;JUNB
  binding signal: 0.829 kT

## GATAGTCTCATTTTCACCCCGTGAAATGACGTGATTGTTCCATTACAGTATCTGT
BATF;JUNB
  binding signal: -0.588 kT
BATF2 (bZIP);JUNB
  binding signal: -0.181 kT
BATF3;JUNB
  binding signal: -1.06 kT

## GATAGTCTCATTTTCACCCCGTGAAATGGCTCATTTGTTCCATTACAGTATCTGT
BATF;JUNB
  binding signal: 0.393 kT
BATF2 (bZIP);JUNB
  binding signal: 1.11 kT
BATF3;JUNB
  binding signal: 0.838 kT

## GATAGTCTCATTTTCACCCCGTGAAATAAGTCATTTGTTCCATTACAGTATCTGT
BATF;JUNB
  binding signal: -0.248 kT
BATF2 (bZIP);JUNB
  binding signal: 0.152 kT
BATF3;JUNB
  binding signal: -0.202 kT
